The source of these data is PubChem BioAssay (NCI).

The panel holds about 79,000 compounds, 15% with a hit somewhere; the sample as a whole holds those more often. A number with no mark means an inactive call. Activity calls are given as the source filed them. Rule as the data show it: active = growth inhibition above about 70%; inactive = the rest.

The first assay is described as follows: NCI Yeast Anticancer Drug Screen. Data for the rad50 strain (AID 155).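 Also: 0% = growth of vehicle-only cultures of the same strain.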 The note with it: S. cerevisiae rad50 strain growth inhibition; at 50.0 µM (retest, dose inferred, filed as 5.0); hits give high values. An outline of the steps:
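Cells are treated with compound, grown, and their growth is then scored against vehicle-only cultures of the same repair-deficient yeast strain.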
Regarding `Cc1cc(O)c(C(=O)/C=C/c2ccnc3ccccc23)c(=O)o1`, the growth inhibition was 5%.
Same read-out and setting: the result for `ONC1=Nc2ccccc2OCc2cc(Br)c(Br)cc2COc2ccccc2N=C1NO` reads 96% (active); that for `NNC(=O)c1ccc(N)cc1O`, -5%.
For `O=C(N/C(=C\c1ccc2c(c1)OCO2)c1nc2ccccc2s1)c1ccccc1`, the growth inhibition was 98% (active).
Same read-out and setting: in the case of `CC1=NN(C(=O)c2ccncc2)C(=O)C1N=Nc1ccc(C)c([N+](=O)[O-])c1` (stereo not given) it was 61%; in that of `COc1ccc2nc3cc(Cl)ccc3c(Nc3nccs3)c2c1`, 90% (active).
Take `S=C(S)NCCN1CCNCC1`: the growth inhibition was -14%.
As for `ClCc1nc2ccccc2c2ccccc12`, the growth inhibition was 50%.
Still for that read-out and setting: the result for `ClC1=C(Cl)C(Cl)(C(Cl)(Cl)Cl)C(Cl)=C1Cl` reads 98% (active); that for `FC(F)(F)COP1(OCC(F)(F)F)=NP(OCC(F)(F)F)(OCC(F)(F)F)=NP(c2ccccc2)(c2ccccc2)=N1`, -4%; that for `CC(C)c1c(P(=O)(c2ccccc2)c2ccccc2)n(C)c2ccccc12`, 99% (active).
For the molecule `CN(CCC1CCCCC1)CCC1CCCCC1`, the growth inhibition was 89% (active).
As to `Cc1nc(Cl)nc(N)c1[N+](=O)[O-]`, the growth inhibition is 44%.
As to `Nc1ccc2[nH]c3ccccc3c2c1`, the growth inhibition is 6%.
The same measure, in the same setting: the result for `COc1ccc(NC(=O)CSC(N)=O)cc1` reads 12%.

The assay is the same for the next values; noted with them: S. cerevisiae rad50 strain growth inhibition; at 50.0 µM; hits give high values.
Turning to `CCC(c1ccccc1)N1C(=O)c2ccccc2S1(=O)=O` (stereo not given), the growth inhibition is 33.4%.
With `Cc1ccc2cc3ccccc3c(-c3ccccc3)c2c1`, the growth inhibition is 10.6%.
The same measure, in the same setting: the result for `CC(=O)Oc1ccc(C)cc1C(C)(C)C` reads 57.6%; that for `CCCCCCCCCCC[N+](C)(C)CCCCCC[N+](C)(C)CCCCCCCCCCC`, 88.6% (active).
As for `CCN(CC)CCCNc1nc(NCCCN(CC)CC)c2nc(-c3ccccc3)c(-c3ccccc3)nc2n1`, the growth inhibition is 66.5%.
The same measure, in the same setting: the result for `O=[N+]([O-])c1cnc(Sc2cncc[n+]2[O-])s1` reads 99.5% (active).
The same measure, in the same setting: in the case of `O=c1[nH]c(=O)c2cc([N+](=O)[O-])cc([N+](=O)[O-])c2[nH]1` it was 50.6%.
Same read-out and setting: the result for `O=C(NC(=O)C(F)(F)F)Nc1ccc(Cl)cc1` reads -35.8%; that for `O=[N+]([O-])c1ccc(S)c(Cl)c1`, 95.5% (active).
On to `CS(=O)(=O)n1c(C(O)c2ccccc2)nc2ccccc21` (stereo not given), for which the growth inhibition was 8.95%.
As to `O=C(NCc1ccccc1)C1C(=O)N(Cc2ccccc2)C(=O)/C1=N/O` (stereo not given), the growth inhibition is -17.1%.
For `C[n+]1c(/C=C/c2ccccc2Cl)sc2ccccc21`, the growth inhibition is 97.2% (active).
Still for that read-out and setting: the result for `CC(=O)c1ccc(Cl)c(N=Cc2cc(Br)ccc2O)c1` reads 68.4%; that for `O=C(c1ccc(Cl)cc1)c1ccc([N+](=O)[O-])cc1`, 5.35%; that for `Nc1ccc2c(c1)[nH]c(=O)c1cc(Cl)c(Cl)cc12`, 96.3% (active).
Same read-out and setting: the result for `COc1ccc(C2CC(c3c(O)ccc4ccccc34)=NN2)cc1OC` (stereo not given) reads 89.2% (active); that for `CC[N+]1(C)CCC(O)(c2ccc(Cl)c(Cl)c2)C(C(=O)c2ccc(Cl)c(Cl)c2)C1` (stereo not given), 99.4% (active).
`Nc1nc(Cl)cc(NCC2(CO)CC(CCCc3ccccc3)C2)n1` (stereo not given): the growth inhibition was -8.3%.
For the molecule `Nc1nc(-c2cc3cc(Cl)ccc3o2)cs1`, the growth inhibition is 1.1%.
Still for that read-out and setting: the result for `O=C(N(c1ccc(Cl)cc1)c1ccc(Cl)cc1)C(Cl)(Cl)Cl` reads -13.9%; that for `NC(CSSCC(N)C(=O)Nc1ccc2ccccc2c1)C(=O)Nc1ccc2ccccc2c1` (stereo not given), 88.6% (active).
The same measure, in the same setting: in the case of `O=C/C=C/c1cc([N+](=O)[O-])ccc1Cl` it was 81.5% (active); in that of `COc1cc(C(c2cc3c(cc2OC(C)=O)OCO3)C(C(C)=O)C(C)=O)cc(OC)c1OC(C)=O` (stereo not given), 3.7%; in that of `CCCCc1ccc(Nc2nc(N)c3[nH]cnc3n2)cc1`, 82.1% (active).
Regarding `O=C(O)/C=C/C(=O)Nc1cccc2ccccc12`, the growth inhibition is 6.35%.
On to `Cc1cc(O)c(C(=O)/C=C/c2ccnc3ccccc23)c(=O)o1`, for which the growth inhibition is -9.7%.
Same read-out and setting: in the case of `ONC1=Nc2ccccc2OCc2cc(Br)c(Br)cc2COc2ccccc2N=C1NO` it was 88% (active); in that of `NNC(=O)c1ccc(N)cc1O`, -13.6%; in that of `O=C(N/C(=C\c1ccc2c(c1)OCO2)c1nc2ccccc2s1)c1ccccc1`, 97% (active).
Same read-out and setting: in the case of `CC1=NN(C(=O)c2ccncc2)C(=O)C1N=Nc1ccc(C)c([N+](=O)[O-])c1` (stereo not given) it was 47.5%; in that of `COc1ccc2nc3cc(Cl)ccc3c(Nc3nccs3)c2c1`, 95.1% (active).
For the molecule `S=C(S)NCCN1CCNCC1`, the growth inhibition was 36.8%.
For the molecule `ClCc1nc2ccccc2c2ccccc12`, the growth inhibition was 73.8% (active).
On the same count and under the same terms, the result for `ClC1=C(Cl)C(Cl)(C(Cl)(Cl)Cl)C(Cl)=C1Cl` reads 99.6% (active).
On to `FC(F)(F)COP1(OCC(F)(F)F)=NP(OCC(F)(F)F)(OCC(F)(F)F)=NP(c2ccccc2)(c2ccccc2)=N1`, for which the growth inhibition is 25.9%.
As to `CC(C)c1c(P(=O)(c2ccccc2)c2ccccc2)n(C)c2ccccc12`, the growth inhibition was 83.4% (active).
The same measure, in the same setting: the result for `CN(CCC1CCCCC1)CCC1CCCCC1` reads 97.9% (active); that for `Cc1nc(Cl)nc(N)c1[N+](=O)[O-]`, 53.8%; that for `Nc1ccc2[nH]c3ccccc3c2c1`, 92.3% (active).
With `COc1ccc(NC(=O)CSC(N)=O)cc1`, the growth inhibition is 49.1%.
